# Assay results: the supplement of paper PMC9023506
# Counter-ions that a name gives are not always drawn.
# Key:
# Conditions in all cases: 10 µM; exposure time: 3 h pre-incubation + 3 h imaging
# [1] = tested on: Danio rerio larvae (5 dpf); assay: excitability to 1-s acoustic pulses, difference vs DMSO (percentage points (treated minus DMSO)); higher = more of the behaviour than the DMSO vehicle control
# Procedure, shortened: (§1)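 5-dpf wild-type zebrafish larvae in 96-well ProxiPlates were exposed to library drugs at 10 µM (diluted 1000× from DMSO stocks into egg water). There were 48 larvae per drug, exposed 3 h before and 3 h during imaging at 28.5 °C. Images taken every 6 s covered a 3-h program of rest, moving coloured lines and acoustic pulses, and an ImageJ macro scored movement and upper-half location. Each behaviour score is the treated-group mean minus the DMSO vehicle mean, in percentage points.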
# [2] = tested on: Danio rerio larvae (5 dpf); assay: startle response to 20-s acoustic pulses, difference vs DMSO (percentage points (treated minus DMSO)); higher = more of the behaviour than the DMSO vehicle control
# Procedure, shortened: as §1
# [3] = tested on: Danio rerio larvae (5 dpf); assay: optomotor response to fast red moving lines, difference vs DMSO (percentage points (treated minus DMSO)); higher = more of the behaviour than the DMSO vehicle control
# Procedure, shortened: as §1
# [4] = tested on: Danio rerio larvae (5 dpf); assay: habituation to 1-s acoustic pulses, difference vs DMSO (percentage points (treated minus DMSO)); higher = more of the behaviour than the DMSO vehicle control
# Procedure, shortened: as §1
# [5] = tested on: Danio rerio larvae (5 dpf); assay: activity during period 15 (no stimuli), difference vs DMSO (percentage points (treated minus DMSO)); higher = more of the behaviour than the DMSO vehicle control
# Procedure, shortened: as §1
compound,measurement,setting,value
CCc1nc(N)nc(N)c1-c1ccc(Cl)cc1 [Pyrimethamine],excitability to 1-s acoustic pulses,[1],6.41
CC1=Nc2ccc(Cl)cc2S(=O)(=O)N1 [Diazoxide],startle response to 20-s acoustic pulses,[2],-3.68
Cc1ccc(O)c([C@H](CCN(C(C)C)C(C)C)c2ccccc2)c1 [Tolterodine L-tartrate],optomotor response,[3],2.15
CN1CCN2c3ncccc3Cc3ccccc3C2C1 (stereo not given) [Mirtazapine],habituation to 1-s acoustic pulses,[4],-2.79
same,startle response to 20-s acoustic pulses,[2],-5.94
Nc1nc(NC2CC2)c2ncn([C@H]3C=C[C@@H](CO)C3)c2n1 [Abacavir hemisulfate],startle response to 20-s acoustic pulses,[2],6.56
C[C@H]1O[C@H](O[C@H]2[C@H](O)[C@@H](O)[C@@H](O[C@H]3[C@H](O)[C@@H](O)C(O)O[C@@H]3CO)O[C@@H]2CO)[C@H](O)[C@@H](O)[C@@H]1N[C@H]1C=C(CO)[C@@H](O)[C@H](O)[C@H]1O (stereo not given in full) [Acarbose],activity during period 15,[5],1.42
CC(C)CN(C[C@@H](O)[C@H](Cc1ccccc1)NC(=O)O[C@H]1CO[C@H]2OCC[C@H]21)S(=O)(=O)c1ccc(N)cc1 [Darunavir],habituation to 1-s acoustic pulses,[4],-1.13
same,startle response to 20-s acoustic pulses,[2],-1.98
CCCCNc1cc(C(=O)O)cc(S(N)(=O)=O)c1Oc1ccccc1 [Bumetanide],activity during period 15,[5],-2.8
Cc1nc(Nc2ncc(C(=O)Nc3c(C)cccc3Cl)s2)cc(N2CCN(CCO)CC2)n1 [Dasatinib],habituation to 1-s acoustic pulses,[4],-0.705
Cn1cnc([N+](=O)[O-])c1Sc1ncnc2[nH]cnc12 [Azathioprine],excitability to 1-s acoustic pulses,[1],-0.039
same,optomotor response,[3],9.79
Clc1ccc2nsnc2c1NC1=NCCN1 [Tizanidine hydrochloride],habituation to 1-s acoustic pulses,[4],-2.36
same,excitability to 1-s acoustic pulses,[1],3.69
C[C@@H]1C[C@H]2[C@@H]3CCC4=CC(=O)C=C[C@]4(C)[C@@]3(F)[C@@H](O)C[C@]2(C)[C@@]1(O)C(=O)CO [Dexamethasone],habituation to 1-s acoustic pulses,[4],2.44
same,optomotor response,[3],0.576
Brc1c(NC2=NCCN2)ccc2nccnc12,habituation to 1-s acoustic pulses,[4],-5.95
same,excitability to 1-s acoustic pulses,[1],7.01
same,optomotor response,[3],16.1
CC/C(=C(\c1ccccc1)c1ccc(OCCN(C)C)cc1)c1ccccc1 [Tamoxifen citrate],habituation to 1-s acoustic pulses,[4],-6.99
same,activity during period 15,[5],20.1
same,startle response to 20-s acoustic pulses,[2],-0.535
same,optomotor response,[3],-8.84
C=CC(=O)N1CCC[C@@H](n2nc(-c3ccc(Oc4ccccc4)cc3)c3c(N)ncnc32)C1 [Ibrutinib],habituation to 1-s acoustic pulses,[4],-7.68
same,excitability to 1-s acoustic pulses,[1],-2.71
same,optomotor response,[3],-0.957
C[C@H]1C[C@@H]2[C@H]([C@@H](O)C[C@@]3(C)[C@H]2CC[C@]3(O)C(=O)CO)[C@@]2(C)C=CC(=O)C=C12 [Methylprednisolone],startle response to 20-s acoustic pulses,[2],-0.0848
COCCCOc1cc(C[C@@H](C[C@H](N)[C@@H](O)C[C@H](C(=O)NCC(C)(C)C(N)=O)C(C)C)C(C)C)ccc1OC [Aliskiren hemifumarate],habituation to 1-s acoustic pulses,[4],7.12
same,excitability to 1-s acoustic pulses,[1],12.2
